Results as given in PubChem BioAssay AID651947 (Broad Institute, 2012).
Entries with a potency or affinity are not part of this list. Inconclusive results are not listed. Values without a mark were called inactive.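 How the source made its calls: active means luminescence drop in HepG2 cells whose fitted half-effect dose is at most twice the top valid dose; inconclusive means flat curve with 30 to 70% signal loss, or unreliable fit; inactive means the rest.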

assay: cytotoxicity in HepG2 cells, dose response, cytotoxicity control, cell-based, plate reader, dry powder (AID 651947); settings: HepG2 viability, ATP luminescence (CellTiter-Glo), 48 h, active compounds read low; at 26 µM unless noted

Compound	max activity
c1ccc(CSc2nnc(-c3ccccc3)o2)cc1	-12.1% [at 1.6 µM]
COc1ccc(CSc2nnc(-c3ccccc3)o2)cc1	-24.9% [at 0.195 µM]
Clc1ccc(-c2nnc(SCc3ccccc3)o2)cc1	-50.8%
